The record followed here is PubChem BioAssay (NCATS).

Results filed as inconclusive are left out. The source made the active and inactive calls. Calls come from the whole dose curve; as a rule, active = well fitted curve in the direction sought with a large enough effect; inconclusive = small, poorly fitted or top-dose-only effect, or another doubt; inactive = no such curve, though single readings can be large; an effect the other way counts as inactive or inconclusive.
Potency is the fitted concentration of half-maximal effect.

One test in a line: KB-3-1 Cancer Cell Toxicity qHTS against the NCATS CANVASS Library (AID 1347366). For activity change, negative = cytotoxicity: % is set by controls: 0 for no effect and ±100 for the full control effect. Note: nearly all actives have a fitted effect of over 75% in size. The conditions noted are these: KB-3-1 viability, CellTiter-Glo luminescence, 72 h; series mostly up to 46.1 µM; activity change, negative = cytotoxicity: at the top concentration; outcome: at the top concentration. In outline: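 KB-3-1 cells (500 cells/well) in DMEM + 10% FBS were treated with compounds for 72 hr at 37C, 5% CO2. Viability was read as CellTiter-Glo luminescence after 10 minutes at room temperature.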
(Quantitative high-throughput screening tests each substance at several concentrations.)
As to `CC1=CC2CC[C@@H]3[C@@H](C)C[C@H](C)[C@@H](C1)N23` (stereo partly drawn), the molecule was classed as inactive.
Consider `CC=C1CN(C=O)[C@H]2C[C@@H]1[C@@H](C(=O)OC)[C@@]13CCOC21Nc1ccccc13` (stereo partly drawn), for which the “activity change, negative = cytotoxicity” value is -6.57% (inactive).
On to `C[C@@H]1CC[C@@H](c2ccoc2)N2C[C@@]3(CC[C@@H]12)CS[C@@]1(CC[C@H]2[C@H](C)CC[C@@H](c4ccoc4)N2[C@@H]1O)C3`, for which the Potency is 8.33 µM (active).
Turning to `CCN1C[C@]2(C)CC[C@@H](O)[C@]34C1[C@H](C[C@H]23)C12CCC(CC14)[C@](O)(CO)[C@H]2O` (stereo partly drawn), the “activity change, negative = cytotoxicity” value was -1.09% (inactive).
With `CO[C@@H](/C=C/CC/C=C/C(=O)O)[C@@H](O)[C@H](C)[C@@H](O)/C(C)=C/[C@H](C)C(=O)CCCC1CC(=O)NC(=O)C1`, the call was inactive.
For the molecule `CCCC[C@@H]1CC[C@H]2CCCC(CCC)N12` (stereo partly drawn), the “activity change, negative = cytotoxicity” value is 0.404% (inactive).
As for `C[C@]12CC(O)C3[C@@H](CCC4C[C@@H](O)CC[C@@]43CO)[C@@]1(O)CCC2C1=CC(=O)OC1` (stereo partly drawn), the “activity change, negative = cytotoxicity” value is 8.23% (inactive).
As for `CO[C@@H](/C=C/CC/C=C/C(=O)O)[C@@H](O)[C@H](C)/C=C(\C)[C@@H](O)[C@H](C)C(=O)CCCC1CC(=O)NC(=O)C1`, the molecule was classed as inactive.
For `O=C(c1ccccc1O)c1[nH]c(Cl)c(Cl)c1-n1c(C(=O)c2ccccc2O)cc(Cl)c1Cl`, the Potency was 2.35 µM (active).
On to `CC[C@@H]1CN2CC[C@@]3(O)C(=Nc4cccc(OC)c43)[C@@H]2C[C@@H]1/C(=C\OC)C(=O)OC`, for which the “activity change, negative = cytotoxicity” value is 6.82% (inactive).
For the molecule `c1ccc2c3c([nH]c2c1)CNCC3`, the “activity change, negative = cytotoxicity” value was 8.95% (inactive).
The same measure, in the same setting: to `CNCCc1ccccc1` belongs -14.6% (inactive).
Take `CCCCC[C@@H]1OC(=O)[C@@H](C)N(C)C(=O)[C@H](CCCCC)OC(=O)C(C)N(C)C(=O)[C@H](CCCCC)OC(=O)[C@@H](C)N(C)C(=O)[C@H](CCCCC)OC(=O)C(C)N(C)C1=O` (stereo partly drawn): the Potency is 9.35 µM (active).
Turning to `CO[C@H](c1ccccc1)[C@H]1NC(=O)C(C)NC(=O)C(C[C@@H](C)CO)N(C)C(=O)[C@@H](C(O)c2cn(C(C)(C)C3CO3)c3ccccc23)NC(=O)C(C(C)C=C(C)C)NC(=O)C(CC(C)C)N(C)C(=O)C(C(C)C)NC1=O` (stereo partly drawn), the “activity change, negative = cytotoxicity” value was -11.1% [at 27.5 µM] (inactive).
Regarding `CC1=CC(=O)C2=C(C)C[C@H](O)[C@@H]3[C@H](OC(=O)[C@@H]3C)[C@@H]12`, the molecule was classed as inactive.
As to `CCN1C[C@]2(C)CC[C@H](O)[C@]34C1C(C[C@H]23)[C@@]12CC[C@H](CC14)[C@](O)(COC(=O)c1ccc(OC)c(OC)c1)[C@H]2O` (stereo partly drawn), the “activity change, negative = cytotoxicity” value is -4.01% (inactive).
For the molecule `CCC(=O)CCCCC[C@@H]1NC(=O)[C@H]2CCCCN2C(=O)[C@H]([C@@H](C)CC)NC(=O)[C@H](Cc2cn(OC)c3ccccc23)NC1=O`, the Potency is 1.18 µM (active).

A further test is described as follows: qHTS for ATAD5 Agonist screened against the NCATS CANVASS Library (AID 1347367). For activation: 0% is about no effect.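 Note: luciferase reporter driven by ATAD5 which rises upon DNA damage.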 The conditions noted are these: HEK293T ATAD5-luciferase reporter, luminescence, 16 h; series mostly up to 46.1 µM; activation: at the top concentration. In outline: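 HEK293T cells stably carrying an ATAD5-controlled luciferase reporter (2000 cells/well) attached for 5 hr, then received compounds in an 11-point series for 16hr at 37C. Luminescence was read after a 30 min room-temperature reagent step.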
Regarding `CC1=CC2CC[C@@H]3[C@@H](C)C[C@H](C)[C@@H](C1)N23` (stereo partly drawn), the “activation” value is 1.35% (inactive).
For the molecule `CC=C1CN(C=O)[C@H]2C[C@@H]1[C@@H](C(=O)OC)[C@@]13CCOC21Nc1ccccc13` (stereo partly drawn), the “activation” value is -1.78% (inactive).
As for `CCN1C[C@]2(C)CC[C@@H](O)[C@]34C1[C@H](C[C@H]23)C12CCC(CC14)[C@](O)(CO)[C@H]2O` (stereo partly drawn), the “activation” value is -0.682% (inactive).
Still for that read-out and setting: then `CO[C@@H](/C=C/CC/C=C/C(=O)O)[C@@H](O)[C@H](C)[C@@H](O)/C(C)=C/[C@H](C)C(=O)CCCC1CC(=O)NC(=O)C1`, with -1.48% (inactive).
As to `CCCC[C@@H]1CC[C@H]2CCCC(CCC)N12` (stereo partly drawn), the “activation” value is -1% (inactive).
As to `C[C@]12CC(O)C3[C@@H](CCC4C[C@@H](O)CC[C@@]43CO)[C@@]1(O)CCC2C1=CC(=O)OC1` (stereo partly drawn), the “activation” value is -0.657% (inactive).
As to `CO[C@@H](/C=C/CC/C=C/C(=O)O)[C@@H](O)[C@H](C)/C=C(\C)[C@@H](O)[C@H](C)C(=O)CCCC1CC(=O)NC(=O)C1`, the “activation” value is 4.4% (inactive).
Take `O=C(c1ccccc1O)c1[nH]c(Cl)c(Cl)c1-n1c(C(=O)c2ccccc2O)cc(Cl)c1Cl`: the “activation” value is 2.01% (inactive).
`CC[C@@H]1CN2CC[C@@]3(O)C(=Nc4cccc(OC)c43)[C@@H]2C[C@@H]1/C(=C\OC)C(=O)OC`: the “activation” value was -1.29% (inactive).
For the molecule `c1ccc2c3c([nH]c2c1)CNCC3`, the “activation” value is -0.536% (inactive).
On the same count and under the same terms, to `CNCCc1ccccc1` belongs -1% (inactive).
As for `CCCCC[C@@H]1OC(=O)[C@@H](C)N(C)C(=O)[C@H](CCCCC)OC(=O)C(C)N(C)C(=O)[C@H](CCCCC)OC(=O)[C@@H](C)N(C)C(=O)[C@H](CCCCC)OC(=O)C(C)N(C)C1=O` (stereo partly drawn), the “activation” value was -1.13% (inactive).
Take `CO[C@H](c1ccccc1)[C@H]1NC(=O)C(C)NC(=O)C(C[C@@H](C)CO)N(C)C(=O)[C@@H](C(O)c2cn(C(C)(C)C3CO3)c3ccccc23)NC(=O)C(C(C)C=C(C)C)NC(=O)C(CC(C)C)N(C)C(=O)C(C(C)C)NC1=O` (stereo partly drawn): the “activation” value is -0.862% [at 27.5 µM] (inactive).
Consider `CC1=CC(=O)C2=C(C)C[C@H](O)[C@@H]3[C@H](OC(=O)[C@@H]3C)[C@@H]12`, for which the “activation” value is 1.68% (inactive).
For `CCN1C[C@]2(C)CC[C@H](O)[C@]34C1C(C[C@H]23)[C@@]12CC[C@H](CC14)[C@](O)(COC(=O)c1ccc(OC)c(OC)c1)[C@H]2O` (stereo partly drawn), the “activation” value is 1.91% (inactive).
Regarding `CCC(=O)CCCCC[C@@H]1NC(=O)[C@H]2CCCCN2C(=O)[C@H]([C@@H](C)CC)NC(=O)[C@H](Cc2cn(OC)c3ccccc23)NC1=O`, the Potency was 1.86 µM (active).
